An excerpt weighted towards active compounds, which were near 19% of everything screened.
HT1080 IDH1KD tx: qHTS for induction of synthetic lethality in tumor cells producing 2HG: qHTS for the HT-1080-IDH1KD cell line. HT-1080 IDH1 knockdown viability, ATP luminescence, 48 h. Potency, µM (doses to about 46.1 µM), for inactives: top-dose activity, negative = toxicity, actives largely listed as cytotoxic. 360,000 compounds, 2% hits. AID 686971, 2013;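 further: 0% = DMSO wells and -100% = cell-free medium wells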
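Luminescent ATP read-out (CellTiter-Glo, 10 min at room temperature) after 48 h compound exposure at 37 °C gave viability of IDH1-knockdown HT-1080 cells. Activity was normalised to DMSO and cell-free wells, then fitted as concentration-response curves.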
KB-3-1 tox: qHTS assay for MDR1-selective chemotherapeutics: Primary screen using the parental adenocarcinoma cell KB-3-1. 400,000 compounds, 1.4% hits. KB-3-1 viability, CellTiter-Glo ATP luminescence, 72 h. Potency, µM (doses to about 46.1 µM), hits mostly cytotoxic; further: nearly all actives have a fitted effect of over 60% in size
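Cytotoxicity in the drug-sensitive parental line KB-3-1 was scored as loss of CellTiter-Glo luminescence following 72 h incubation with compound. Values come from curve fitting of normalized concentration-response data.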
TDP1 cell noCPT: qHTS for Inhibitors of human tyrosyl-DNA phosphodiesterase 1 (TDP1): qHTS in cells in absence of CPT | DT40 Tdp1-/- hTDP1 cells, no CPT, ATP luminescence, 48 h | Potency, µM (series often up to 46.2 µM), inactives show at the highest dose activity change, negative = growth inhibition, most hits filed as inhibitors | 420,000 compounds, 15% hits | AID 686978, 2013; further: nearly all actives have a fitted effect of over 55% in size
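No-CPT arm: Tdp1-/-;hTDP1 DT40 cells (400/well) plus compounds, incubated ≥48 hr at 37 °C. Readout CellTiter-Glo luminescence.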
DT40 TDP1 CPT: qHTS for Inhibitors of human tyrosyl-DNA phosphodiesterase 1 (TDP1): qHTS in cells in presence of CPT | 420,000 compounds, 12% hits | Potency, µM (doses to about 46.2 µM), for inactives: top-dose activity change, negative = growth inhibition, actives largely listed as inhibitors | chicken DT40 Tdp1-/-;hTDP1 cells + 20 nM CPT, ATP luminescence, 48 h; further: nearly all actives have a fitted effect of over 55% in size
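Chicken DT40 Tdp1-/- cells complemented with human TDP1, 400 cells/well, exposed to compounds plus 20 nM camptothecin for at least 48 h at 37 C; viability read as ATP content by CellTiter-Glo luminescence.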
KB-V1 MDR tox: qHTS assay for MDR1-selective chemotherapeutics: Primary screen using the drug-selected MDR subline cells KB-V1; 400,000 compounds, 3.4% hits; Potency, µM (doses to about 46.1 µM), actives largely listed as cytotoxic; KB-V1 MDR cells viability, CellTiter-Glo, 72 h; AID 1347076, 2019; further: nearly all actives have a fitted effect of over 60% in size
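Compound-treated KB-V1 multidrug-resistant cells, 72 h, 37 degrees C; viability by CellTiter-Glo. Fitted qHTS curves give the values.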
HT1080NT lethal: qHTS for induction of synthetic lethality in tumor cells producing 2HG: qHTS for the HT-1080-NT fibrosarcoma cell line. HT-1080-NT fibrosarcoma viability, CellTiter-Glo ATP luminescence, 48 h. Potency, µM (doses to about 46.1 µM), without a hit: top-dose activity, negative = less viability, usual class: cytotoxic. 360,000 compounds, 1.6% hits;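 further: NT is the 2HG producing partner of a matched IDH1 knockdown line; 0% = DMSO-treated cells and -100% = media-only wells without cells; nearly all actives have a fitted effect of over 55% in size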
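HT-1080-NT fibrosarcoma cells (2HG-overproducing), 750 cells/well in RPMI with 5% FBS, dosed after 2 h and incubated 48 h at 37C. CellTiter-Glo luminescence normalized to DMSO and no-cell wells; concentration-response curves fitted and classed.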
* hit, by the source's call; i = inactive; ? = inconclusive; . = no result given. The call rests on the fitted dose curve; in most records, active means well fitted curve in the direction sought with a large enough effect; inconclusive means small, poorly fitted or top-dose-only effect, or another doubt; inactive means no such curve, though single readings can be large; an effect the other way counts as inactive or inconclusive. Unless noted, on the % scale 0 is the no-effect control and ±100 the full control effect; potency means the concentration at half of the fitted maximal effect.

SMILES	HT1080 IDH1KD tx	KB-3-1 tox	TDP1 cell noCPT	DT40 TDP1 CPT	KB-V1 MDR tox	HT1080NT lethal
Cc1ccc(NC(=O)Cn2nnc(C(=O)NCc3cccs3)c2N)cc1F	-12%	i	25%	-6%	i	-17%
Cc1ccc(CSCc2nnc(SCC(=O)N3CCN(c4ccccc4)CC3)n2C)cc1	-21%	?	16µM*	?	i	-6%
COc1ccc(-c2cc(CC3(C(=O)O)CCN(C(=O)OC(C)(C)C)CC3)on2)c(OC)c1	-1%	i	1%	8%	?	11%
COC(=O)c1ccc(CN(c2ccc(C)cc2)S(=O)(=O)c2ccc3c(c2)OCCO3)o1	-5%	i	16µM*	12µM*	i	-1%
Cc1ccc(NCCC(=O)c2cccs2)cc1Cl	8%	i	9.2µM*	7.3µM*	i	10%
O=C(NCCN1C(=O)S/C(=C\c2ccc(Cl)c(Cl)c2)C1=O)C1COc2ccccc2O1 (configuration not stated)	6%	i	?	?	i	2%
Cc1cc(C)c(-c2csc(NC(=O)c3n[nH]c(=O)c4ccccc34)n2)c(C)c1	?	?	4.1µM*	9.2µM*	?	-27%
Cc1ccc(NC(=O)CNc2ccccc2CN(C)C2CCCCC2)cc1	-19%	i	?	?	i	-24%
O=S(=O)(c1ccc(SCCOc2ccc(F)cc2)nc1)N1CCCC1	-13%	?	?	-27%	?	0%
CC(C)NC(=O)C1CCC(Cn2c(=O)c3sccc3n(CC(=O)NCc3ccccc3)c2=O)CC1 (configuration not stated)	.	i	10%	1%	?	.
[O-][n+]1ccc(CC(O)(C(F)(F)F)C(F)(F)F)cc1	-6%	i	-5%	1%	i	1%
Oc1cccc(/C=N/Nc2cc(N3CCCC3)nc(N3CCCC3)n2)c1	2%	?	?	?	i	2%
Cn1c(N)c(C(C[N+](=O)[O-])c2ccccc2Cl)c(=O)n(C)c1=O (configuration not stated)	11%	i	4.6µM*	4.1µM*	i	-3%
NC(=O)C1C2CCC(C2)C1C(N)=O (configuration not stated)	-6%	i	-19%	?	i	1%
Cc1ccccc1C(=O)Nc1cccc(NC(=O)Cn2cnc3c(=O)n(C)c(=O)n(C)c32)c1	11µM*	i	8.2µM*	10µM*	i	?
C=CCN(C(=O)Nc1ccc(Cl)cc1)C1CC(=O)N(c2ccc(OC)cc2)C1=O (configuration not stated)	-21%	i	-14%	23µM*	i	-20%
OCC[C@@H]1C[C@H](O)[C@@H](O)[C@@]2(CCCc3ccccc3O2)O1	0%	i	-3%	-5%	i	-2%
CC(C)(C)OC(=O)N1CCC(c2c(C(=O)N3CCN(C4CCCCC4)CC3)cnn2-c2cccc(Cl)c2)CC1	.	i	23µM*	16µM*	i	.
CCCCCn1c(CCCNC(=O)c2ccc(Cl)cc2)nc2ccccc21	.	?	16µM*	?	?	.
